From PubChem BioAssay
The list is not random: actives were taken first. Their share in the collection is about 4.8%.
DAX1 inh-1: DAX1 (NR0B1) inhibitors on StAR promoter, primary screen, cell-based, luminescence, SF-1 (NR5A1), full-length DAX-1 | HEK293T StAR-luciferase reporter, SF-1/DAX-1 repression relief | inhibition, % at 6.8 µM | 370,000 compounds, 1.1% hits | AID 652010, 2013;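 active = inhibition above the mean over all tested compounds plus 3 SD, cut at about 3.6% in these data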;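 also: higher inhibition means more luminescence from relief of DAX-1 repression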
ssDAF12 agonist: S. stercoralis DAF-12 nuclear receptor activators, primary screen, cell-based, luminescence, HEK293, GRIP1 co-expression, lit1-tk-luc; Nuclear hormone receptor DAF-12 (Strongyloides stercoralis); HEK293 ssDAF-12/GRIP1 lit1-tk-luc reporter; % of 3 µM dafachronic acid response; activation, % at 6.8 µM; 370,000 compounds, 1% hits;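 active = activation above the mean over all tested compounds plus 3 SD, cut at about 0.9% in these data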
hcDAF12 agonist: H. contortus DAF-12 nuclear receptor activators, primary screen, cell-based, luminescence, HEK293, lit1-tk-luc reporter | HEK293 hcDAF-12 lit1-tk-luc reporter; 0% DMSO, 100% Δ7-dafachronic acid | activation, % at 6.8 µM | AID 652067, 2013 | 370,000 compounds, 1.4% hits;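 active = activation above the mean of all tested compounds plus 3 SD, cut at about 5.5% in these data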
hgDAF12 agonist: H. glycines DAF-12 receptor agonists, primary screen, cell-based, luminescence, HEK293, GAL4 fusion, UAS-luciferase; HEK293 GAL4-hgDAF12 UAS-luciferase reporter, agonist luminescence; normalized to butyrate control; activation, % at 6.8 µM; 370,000 compounds, 1.8% hits; Nuclear hormone receptor DAF-12 (Heterodera glycines), GAL4 fusion;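 active = activation above a cutoff set at the mean of all screened compounds plus 3 SD, cut at about 10% in these data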
DAX1 inh-2: DAX1 (NR0B1) inhibitors, primary screen, cell-based, HEK293, Gal4-DAX1, luciferase luminescence | AID 504766, 2011 | 340,000 compounds, 0.99% hits | inhibition, % at 6.75 µM | Nuclear receptor subfamily 0 group B member 1 (Homo sapiens), P51843 | HEK293 Gal4-DAX1 luciferase reporter;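 active = inhibition above the mean over all tested compounds plus 3 SD, cut at about 4.2% in these data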;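 also: inhibition shows as a rise in luminescence from relieved DAX1 repression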
Target sequence (P51843 207-470 limits assumed): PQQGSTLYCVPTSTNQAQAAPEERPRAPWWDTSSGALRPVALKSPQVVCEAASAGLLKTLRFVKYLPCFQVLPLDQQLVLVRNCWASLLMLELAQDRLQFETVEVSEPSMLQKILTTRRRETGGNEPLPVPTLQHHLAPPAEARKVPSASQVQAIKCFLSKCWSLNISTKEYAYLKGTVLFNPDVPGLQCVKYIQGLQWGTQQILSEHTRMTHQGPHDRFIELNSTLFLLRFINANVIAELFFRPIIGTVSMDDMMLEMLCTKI
SMARCA2 act: SMARCA2 (BRM) function activators, primary screen, cell-based, luminescence, high throughput. MG213 cells, MMTV-luciferase reporter, dexamethasone, overnight. activation, % at 9.1 µM. 370,000 compounds, 1% hits; in the data active = activation above about 7.8%
Of the large screens only hits and unclear results are named; the others gave an inactive call.

Nc1ccn([C@@H]2O[C@H](C(=O)N3CCN(CCO)CC3)[C@@H](O)[C@H]2O)c(=O)n1	none (no result: DAX1 inh-2)
CC1=C(C(=O)OCc2ccccc2)C(c2ccccc2)NC(=O)N1 (stereo unspecified)	none
CCOc1ccccc1C(O)C1=CC(=O)c2ccccc2C1=O (stereo unspecified)	hcDAF12 agonist 6.2
O=C(CN1C(=O)CCSc2ccccc21)Nc1ccc(Cl)c(Cl)c1	none (no result: DAX1 inh-2)
O=C(NCCc1c[nH]c2ccccc12)/C(=C/c1cccnc1)NC(=O)c1ccco1	DAX1 inh-2 4.5
C[C@H]1[C@@H](N(C)CC2CCCCC2)CC[C@@]23CCCN2C(=O)CCC[C@@H]13	none (no result: DAX1 inh-1, DAX1 inh-2, SMARCA2 act)
COC(=O)[C@]12C[C@H](CC(=O)NCc3ccc(OC)c(OC)c3)C(=O)N(Cc3ccc4c(c3)OCO4)C1=C[C@H](COCc1ccccc1)O[C@@H]2C	none (no result: DAX1 inh-2)
C(=N/N1CCN(c2ccccc2)CC1)/c1ccco1	none (no result: DAX1 inh-2)
CCCCn1c(=O)c(CCC(=O)OCC(=O)Nc2cccc3ccccc23)nc2ccccc21	ssDAF12 agonist 1.6
CCOc1ccc(CN(C)CC(=O)Nc2cc(OC)c([N+](=O)[O-])cc2C)cc1	ssDAF12 agonist 1.2
CCCC1CCC2(CCCN2CCOC(=S)NCc2cccc(C)c2)CC1 (stereo unspecified)	none (no result: DAX1 inh-1, DAX1 inh-2, SMARCA2 act)
Cc1ccc(C(=O)OCC(=O)c2c[nH]c3ccccc23)cc1	ssDAF12 agonist 1.9, hcDAF12 agonist 6.5
CCN(CC)c1ccc(/C=N/NS(=O)(=O)c2ccc(CNC(C)=O)cc2)cc1	none
Cc1cc(-c2ccc(F)cc2)n2ncc(-c3ccccc3)c2n1	none (no result: DAX1 inh-2)
Cc1ccsc1/C=N/Nc1ccc(C(=O)O)cc1	hcDAF12 agonist 6.4
Cc1ccsc1/C=N/NC(=O)c1c[nH]c2ccccc12	hgDAF12 agonist 11
Cc1ccc(S(=O)(=O)N(CCc2ccccc2)CC(=O)N2CCOCC2)cc1	none (no result: DAX1 inh-2)
Cc1ccc2nc3c(c(N)c2c1)CCN3C	hcDAF12 agonist 6.2
CN(/C=C/C(=C\C=[N+](C)c1ccccc1)OCCCS(=O)(=O)[O-])c1ccccc1	hcDAF12 agonist 5.6
CCCSc1nnc2nc(C)cc(C)n12	DAX1 inh-2 4.7
Cc1cc([N+](=O)[O-])nn1CCCC(=O)NC1CCCCC1	DAX1 inh-2 8.3
O=C1C(=Cc2cccc(F)c2)Cc2ccccc21	hgDAF12 agonist 13.1 (no result: DAX1 inh-2)
O=C(Nc1ccccc1)c1ccc2snnc2c1	none
COc1nc(OC)nc(N2CCC(C(=O)N(C)Cc3ccco3)CC2)n1	none (no result: DAX1 inh-2)
CC(=O)c1cccc(NC(=S)NC(=O)c2cccc(C)c2)c1	hgDAF12 agonist 13
COc1ccccc1NC(=S)OC1CCC12CCC(c1ccccc1)CC2 (stereo unspecified)	none (no result: DAX1 inh-2)
Cc1ccc(OC2CCN(C(=O)[C@@H](Cc3ccccc3)NC(=O)[C@H]3O[C@@H](n4ccc(=O)[nH]c4=O)[C@H](O)[C@@H]3O)CC2)cc1	none (no result: DAX1 inh-2)
Cc1cc(C)n2c(SCc3ccc(C#N)cc3)nnc2n1	none
COC(=O)C1CN(Cc2ccccc2)CCS(=O)(=O)N1Cc1cn(Cc2ccc(F)cc2)nn1 (stereo unspecified)	none (no result: DAX1 inh-2)
CN(C)C(CNC(=O)CCCc1c[nH]c2ccccc12)c1ccco1 (stereo unspecified)	DAX1 inh-2 5.8
O=C1N/C(=C/c2ccc(Br)cc2)C(O)=C1C=NCc1ccccc1	hcDAF12 agonist 5.6
COc1ccc(C=Nn2c(-c3n[nH]c4c3CCC4)n[nH]c2=S)cc1OCc1ccccc1	none (no result: DAX1 inh-2)
COc1ccc2nc(NC(=S)NC(=O)c3ccco3)sc2c1	hgDAF12 agonist 11.1
